Our source for the binding signal values is publication PMC7862700, “An all-to-all approach to the identification of sequence-specific readers for epigenetic DNA modifications on cytosine”.

Holding throughout (experiment): DAPPL (digital affinity profiling via proximity ligation, sequencing); 10 mM Tris-HCl pH 7.5, 50 mM NaCl, 1 mM DTT, 4% glycerol, room temperature, 30 min; GST-TFs on glutathione beads, 16-mer random dsDNA library, 0.1% formaldehyde crosslink after washing; high values mean tight binding
Assay [1] deals with T1, FEV (Homo sapiens, UniProt Q99581 1-238).
T1 sequence: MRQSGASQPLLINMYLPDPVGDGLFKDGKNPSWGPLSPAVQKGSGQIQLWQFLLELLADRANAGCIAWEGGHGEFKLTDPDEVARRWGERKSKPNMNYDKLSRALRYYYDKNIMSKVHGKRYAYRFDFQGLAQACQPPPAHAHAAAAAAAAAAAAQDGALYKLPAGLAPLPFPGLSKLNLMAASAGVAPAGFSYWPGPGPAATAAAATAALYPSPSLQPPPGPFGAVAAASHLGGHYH
The note with it: protein: recombinant; tags: N-terminal GST; dsDNA, one strand shown. Summed up: (§1)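 Yeast served to express human transcription factors as GST fusions, which were then captured on glutathione beads and labelled with DNA barcodes. Pooled with a tag-only sample, they were incubated with 200 nmole of a 16-mer random double-stranded DNA library for 30 min at room temperature in Tris/NaCl/DTT/glycerol buffer, washed, crosslinked with 0.1% formaldehyde, ligated by proximity, amplified by PCR and sequenced. Dividing each hexamer's read frequency for a factor by its frequency for the tag-only sample gives the binding signal.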

The target in assay [2] is ETV5 (Homo sapiens, UniProt P41161 1-510). The note with it: protein: recombinant; tags: N-terminal GST; dsDNA, one strand shown. The method, boiled down:
as §1

The target in assay [3] is HSF1 (Homo sapiens, UniProt Q00613 1-529). The conditions noted are these: protein: recombinant; tags: N-terminal GST; chain copies: 3; dsDNA, one strand shown. Summed up: as §1
The target of assay [4] is T2, SPIC (Homo sapiens, UniProt Q8N5J4 1-248).
T2 sequence: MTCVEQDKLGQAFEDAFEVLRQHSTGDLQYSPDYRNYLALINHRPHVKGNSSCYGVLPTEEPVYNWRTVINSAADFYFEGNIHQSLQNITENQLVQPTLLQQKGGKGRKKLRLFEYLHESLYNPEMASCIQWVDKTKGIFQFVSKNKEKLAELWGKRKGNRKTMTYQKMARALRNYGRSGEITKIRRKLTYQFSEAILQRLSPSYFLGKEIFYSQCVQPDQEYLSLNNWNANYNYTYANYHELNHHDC
The conditions noted are these: protein: recombinant; tags: N-terminal GST; dsDNA, one strand shown. The method, boiled down:
as §1

Assay [5] addresses ELF4 (Homo sapiens, UniProt Q99607 1-663). The conditions noted are these: protein: recombinant; tags: N-terminal GST; dsDNA, one strand shown. The method, boiled down:
as §1

Assay [6] deals with T3, ELK4 (Homo sapiens, UniProt P28324-2 1-405).
T3 sequence: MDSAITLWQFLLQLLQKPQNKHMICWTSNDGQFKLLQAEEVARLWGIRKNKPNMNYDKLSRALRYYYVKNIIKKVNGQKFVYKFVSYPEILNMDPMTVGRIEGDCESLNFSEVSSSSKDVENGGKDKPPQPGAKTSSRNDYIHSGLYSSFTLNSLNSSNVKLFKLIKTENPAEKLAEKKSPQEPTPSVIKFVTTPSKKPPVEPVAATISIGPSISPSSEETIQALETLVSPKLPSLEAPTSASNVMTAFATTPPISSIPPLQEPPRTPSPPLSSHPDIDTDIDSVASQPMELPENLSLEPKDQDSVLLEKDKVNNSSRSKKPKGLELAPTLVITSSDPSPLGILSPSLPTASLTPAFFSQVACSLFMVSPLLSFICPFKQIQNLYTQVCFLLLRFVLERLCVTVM
The note with it: protein: recombinant; tags: N-terminal GST; dsDNA, one strand shown. The method, boiled down:
as §1

The target of assay [7] is T4, ETV2 (Homo sapiens, UniProt O00321 1-342).
T4 sequence: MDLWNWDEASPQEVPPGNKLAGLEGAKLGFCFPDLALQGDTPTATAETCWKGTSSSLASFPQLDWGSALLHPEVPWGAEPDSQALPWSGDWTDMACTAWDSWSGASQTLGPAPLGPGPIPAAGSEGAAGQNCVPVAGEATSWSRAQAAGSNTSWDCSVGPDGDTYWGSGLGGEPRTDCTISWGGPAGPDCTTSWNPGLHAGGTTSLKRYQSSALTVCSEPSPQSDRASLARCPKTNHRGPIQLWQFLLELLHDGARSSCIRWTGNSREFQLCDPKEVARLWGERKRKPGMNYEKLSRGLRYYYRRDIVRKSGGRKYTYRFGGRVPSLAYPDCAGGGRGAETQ
The conditions noted are these: protein: recombinant; tags: N-terminal GST; dsDNA, one strand shown. The method, boiled down:
as §1

Assay [8] addresses T5, ELF3 (Homo sapiens, UniProt P78545 1-371).
T5 sequence: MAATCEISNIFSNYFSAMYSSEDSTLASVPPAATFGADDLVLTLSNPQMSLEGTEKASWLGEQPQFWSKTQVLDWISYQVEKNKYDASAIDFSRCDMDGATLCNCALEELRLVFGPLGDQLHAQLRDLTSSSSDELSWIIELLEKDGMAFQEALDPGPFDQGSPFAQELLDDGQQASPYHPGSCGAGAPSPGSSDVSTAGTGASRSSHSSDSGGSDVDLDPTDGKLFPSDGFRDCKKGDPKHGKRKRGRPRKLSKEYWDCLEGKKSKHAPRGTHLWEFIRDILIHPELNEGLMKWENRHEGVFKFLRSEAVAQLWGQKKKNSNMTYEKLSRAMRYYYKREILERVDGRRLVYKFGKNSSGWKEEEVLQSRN
The conditions noted are these: protein: recombinant; tags: N-terminal GST; dsDNA, one strand shown. The method, boiled down:
as §1

The target in assay [9] is CRX (Homo sapiens, UniProt O43186 1-299). The conditions noted are these: protein: recombinant; tags: N-terminal GST; dsDNA, one strand shown. The method, boiled down:
as §1

Assay [10] concerns the target ETV1 (Homo sapiens, UniProt P50549 1-477). The conditions noted are these: protein: recombinant; tags: N-terminal GST; dsDNA, one strand shown. The method, boiled down:
as §1

CRX, sequence (O43186 whole entry): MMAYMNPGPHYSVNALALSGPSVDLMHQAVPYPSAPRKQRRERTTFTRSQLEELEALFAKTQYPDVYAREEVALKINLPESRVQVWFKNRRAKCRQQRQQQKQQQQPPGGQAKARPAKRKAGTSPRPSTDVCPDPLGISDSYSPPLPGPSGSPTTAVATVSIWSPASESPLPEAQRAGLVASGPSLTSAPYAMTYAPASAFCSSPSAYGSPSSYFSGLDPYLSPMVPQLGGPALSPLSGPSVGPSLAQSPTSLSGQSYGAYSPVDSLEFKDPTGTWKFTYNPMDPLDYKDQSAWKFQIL
HSF1, sequence (Q00613 whole entry): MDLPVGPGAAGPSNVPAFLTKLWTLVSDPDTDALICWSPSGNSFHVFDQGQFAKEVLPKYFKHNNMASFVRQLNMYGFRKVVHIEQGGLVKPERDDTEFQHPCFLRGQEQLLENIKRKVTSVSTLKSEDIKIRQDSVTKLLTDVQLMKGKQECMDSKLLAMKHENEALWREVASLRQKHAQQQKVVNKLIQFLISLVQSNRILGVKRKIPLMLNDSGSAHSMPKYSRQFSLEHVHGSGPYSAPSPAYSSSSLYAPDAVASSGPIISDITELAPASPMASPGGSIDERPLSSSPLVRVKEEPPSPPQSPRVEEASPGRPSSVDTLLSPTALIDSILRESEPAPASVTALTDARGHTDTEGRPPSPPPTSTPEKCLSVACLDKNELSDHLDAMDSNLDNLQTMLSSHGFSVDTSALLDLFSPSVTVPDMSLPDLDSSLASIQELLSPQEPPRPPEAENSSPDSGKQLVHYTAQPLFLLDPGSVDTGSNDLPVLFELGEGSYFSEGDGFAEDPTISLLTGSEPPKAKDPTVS
ETV5, sequence (P41161 whole entry): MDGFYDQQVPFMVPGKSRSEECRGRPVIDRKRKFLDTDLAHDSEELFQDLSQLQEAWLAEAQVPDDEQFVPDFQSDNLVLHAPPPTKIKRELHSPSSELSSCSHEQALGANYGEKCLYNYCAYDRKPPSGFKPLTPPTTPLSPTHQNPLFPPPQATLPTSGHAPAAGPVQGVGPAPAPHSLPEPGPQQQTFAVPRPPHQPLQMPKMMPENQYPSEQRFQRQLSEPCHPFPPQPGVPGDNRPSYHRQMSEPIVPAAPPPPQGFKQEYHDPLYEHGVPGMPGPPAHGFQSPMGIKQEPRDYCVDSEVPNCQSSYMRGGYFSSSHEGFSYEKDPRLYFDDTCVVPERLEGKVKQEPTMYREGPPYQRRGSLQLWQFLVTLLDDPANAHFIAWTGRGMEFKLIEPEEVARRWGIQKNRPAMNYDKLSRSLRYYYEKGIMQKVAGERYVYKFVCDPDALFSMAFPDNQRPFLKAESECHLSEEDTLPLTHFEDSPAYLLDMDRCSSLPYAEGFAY
ETV1, sequence (P50549 whole entry): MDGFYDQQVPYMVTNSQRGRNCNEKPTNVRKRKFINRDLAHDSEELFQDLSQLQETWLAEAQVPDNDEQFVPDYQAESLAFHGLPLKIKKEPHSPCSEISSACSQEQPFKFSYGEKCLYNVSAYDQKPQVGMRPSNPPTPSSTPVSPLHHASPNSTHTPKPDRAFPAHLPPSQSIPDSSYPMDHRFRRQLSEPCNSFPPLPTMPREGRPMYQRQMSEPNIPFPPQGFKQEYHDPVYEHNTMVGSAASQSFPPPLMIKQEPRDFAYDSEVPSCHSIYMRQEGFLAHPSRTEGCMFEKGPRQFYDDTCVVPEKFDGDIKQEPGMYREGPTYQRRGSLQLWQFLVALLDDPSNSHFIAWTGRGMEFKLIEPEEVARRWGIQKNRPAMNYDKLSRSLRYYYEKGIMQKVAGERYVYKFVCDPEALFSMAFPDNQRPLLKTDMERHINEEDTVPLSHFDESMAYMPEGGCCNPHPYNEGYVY
ELF4, sequence (Q99607 whole entry): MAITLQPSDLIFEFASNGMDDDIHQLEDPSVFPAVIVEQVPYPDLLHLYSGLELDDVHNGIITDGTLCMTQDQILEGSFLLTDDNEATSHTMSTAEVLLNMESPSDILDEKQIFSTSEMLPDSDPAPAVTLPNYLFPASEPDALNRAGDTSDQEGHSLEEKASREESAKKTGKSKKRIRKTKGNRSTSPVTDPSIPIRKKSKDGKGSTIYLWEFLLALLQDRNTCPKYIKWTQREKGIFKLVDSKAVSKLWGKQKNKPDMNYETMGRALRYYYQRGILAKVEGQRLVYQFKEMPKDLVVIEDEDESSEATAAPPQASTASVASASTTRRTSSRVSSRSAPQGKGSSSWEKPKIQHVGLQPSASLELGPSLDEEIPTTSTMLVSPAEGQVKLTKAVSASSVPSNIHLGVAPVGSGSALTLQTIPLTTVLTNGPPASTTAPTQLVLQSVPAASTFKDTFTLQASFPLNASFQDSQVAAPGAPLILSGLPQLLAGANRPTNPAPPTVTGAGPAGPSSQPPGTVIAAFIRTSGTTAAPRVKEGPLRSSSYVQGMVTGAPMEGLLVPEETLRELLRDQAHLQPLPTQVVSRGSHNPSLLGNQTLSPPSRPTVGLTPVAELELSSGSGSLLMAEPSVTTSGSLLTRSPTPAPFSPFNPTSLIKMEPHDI

With TAGATT, the binding signal in assay [1] is 1.14 fold enrichment (6-mer frequency, TF over GST control); in [2], 1.12 fold enrichment (6-mer frequency, TF over GST control); in [3] it was 2.19 fold enrichment (6-mer frequency, TF over GST control); in assay [4] it was 1.28 fold enrichment (6-mer frequency, TF over GST control); in assay [5] it was 1.19 fold enrichment (6-mer frequency, TF over GST control); in assay [6], 1.29 fold enrichment (6-mer frequency, TF over GST control). In addition, the binding signal was 1.13 fold enrichment (6-mer frequency, TF over GST control) in assay [7]; 1.07 fold enrichment (6-mer frequency, TF over GST control) in assay [8]; 2.29 fold enrichment (6-mer frequency, TF over GST control) in assay [9]; 1.22 fold enrichment (6-mer frequency, TF over GST control) in assay [10].
In the case of GCCTTT, the binding signal in assay [1] was 1.41 fold enrichment (6-mer frequency, TF over GST control); in assay [2], 1.25 fold enrichment (6-mer frequency, TF over GST control); in assay [3], 1.24 fold enrichment (6-mer frequency, TF over GST control); in assay [4] it was 1.56 fold enrichment (6-mer frequency, TF over GST control); in assay [5], 1.36 fold enrichment (6-mer frequency, TF over GST control); in [6], 1.32 fold enrichment (6-mer frequency, TF over GST control). Besides, the binding signal was 1.53 fold enrichment (6-mer frequency, TF over GST control) in assay [7]; 1.38 fold enrichment (6-mer frequency, TF over GST control) in assay [8]; 1.3 fold enrichment (6-mer frequency, TF over GST control) in assay [9]; 1.34 fold enrichment (6-mer frequency, TF over GST control) in assay [10].
As for ATGGCT, the binding signal in [1] was 1.33 fold enrichment (6-mer frequency, TF over GST control); in assay [2] it was 1.29 fold enrichment (6-mer frequency, TF over GST control); in assay [3] it was 1.32 fold enrichment (6-mer frequency, TF over GST control); in [4], 1.42 fold enrichment (6-mer frequency, TF over GST control); in assay [5], 1.32 fold enrichment (6-mer frequency, TF over GST control); in assay [6] it was 1.34 fold enrichment (6-mer frequency, TF over GST control). Moreover, the binding signal in assay [7] is 1.41 fold enrichment (6-mer frequency, TF over GST control); in assay [8], 1.33 fold enrichment (6-mer frequency, TF over GST control); in assay [9] it was 1.48 fold enrichment (6-mer frequency, TF over GST control); in assay [10], 1.29 fold enrichment (6-mer frequency, TF over GST control).
Take CGATCC: the binding signal in assay [1] was 1.2 fold enrichment (6-mer frequency, TF over GST control); in assay [2], 1.19 fold enrichment (6-mer frequency, TF over GST control); in [3], 1.31 fold enrichment (6-mer frequency, TF over GST control); in [4], 1.11 fold enrichment (6-mer frequency, TF over GST control); in [5], 1.21 fold enrichment (6-mer frequency, TF over GST control); in assay [6], 1.11 fold enrichment (6-mer frequency, TF over GST control). Besides, the binding signal in assay [7] was 1.19 fold enrichment (6-mer frequency, TF over GST control); in assay [8], 1.08 fold enrichment (6-mer frequency, TF over GST control); in assay [9], 1.27 fold enrichment (6-mer frequency, TF over GST control); in assay [10], 1.25 fold enrichment (6-mer frequency, TF over GST control).
TGTCTA: the binding signal in assay [1] is 1.14 fold enrichment (6-mer frequency, TF over GST control); in assay [2], 1.24 fold enrichment (6-mer frequency, TF over GST control); in assay [3], 1.15 fold enrichment (6-mer frequency, TF over GST control); in [4], 1.35 fold enrichment (6-mer frequency, TF over GST control); in assay [5] it was 1.2 fold enrichment (6-mer frequency, TF over GST control); in assay [6] it was 1.06 fold enrichment (6-mer frequency, TF over GST control). Further, the binding signal was 1.34 fold enrichment (6-mer frequency, TF over GST control) in assay [7]; 1.06 fold enrichment (6-mer frequency, TF over GST control) in [8]; 1.05 fold enrichment (6-mer frequency, TF over GST control) in assay [9]; 1.24 fold enrichment (6-mer frequency, TF over GST control) in assay [10].
TCTCCG: the binding signal in assay [1] is 1.69 fold enrichment (6-mer frequency, TF over GST control); in [2] it was 1.61 fold enrichment (6-mer frequency, TF over GST control); in [3], 1.43 fold enrichment (6-mer frequency, TF over GST control); in [4], 1.55 fold enrichment (6-mer frequency, TF over GST control); in [5], 1.59 fold enrichment (6-mer frequency, TF over GST control); in assay [6], 1.68 fold enrichment (6-mer frequency, TF over GST control). Moreover, the binding signal in assay [7] is 1.47 fold enrichment (6-mer frequency, TF over GST control); in assay [8] it was 1.2 fold enrichment (6-mer frequency, TF over GST control); in assay [9], 1.37 fold enrichment (6-mer frequency, TF over GST control); in [10], 1.48 fold enrichment (6-mer frequency, TF over GST control).
Regarding ACTCCC, the binding signal was 1.32 fold enrichment (6-mer frequency, TF over GST control) in [1]; 1.42 fold enrichment (6-mer frequency, TF over GST control) in assay [2]; 1.15 fold enrichment (6-mer frequency, TF over GST control) in [3]; 1.46 fold enrichment (6-mer frequency, TF over GST control) in assay [4]; 1.31 fold enrichment (6-mer frequency, TF over GST control) in assay [5]; 1.32 fold enrichment (6-mer frequency, TF over GST control) in assay [6]. The binding signal in assay [7] was 1.11 fold enrichment (6-mer frequency, TF over GST control); in assay [8], 1.25 fold enrichment (6-mer frequency, TF over GST control); in [9], 1.13 fold enrichment (6-mer frequency, TF over GST control); in assay [10] it was 1.25 fold enrichment (6-mer frequency, TF over GST control).
